# Measured values reported in PubChem BioAssay (NCATS).
# Records with an inconclusive call do not appear. A number with no mark means an inactive call. The source made the active and inactive calls. The call rests on the fitted dose curve; in most records, active means well fitted inhibition curve with a large enough effect; inconclusive means small, poorly fitted or top-dose-only effect; inactive means no such curve, though single readings can be large or run the other way.
# Test system: Zika virus NS2B-NS3 protease (unlinked complex)
# Test: Primary screen GU Rhodamine qHTS for Zika virus inhibitors: Unlinked NS2B-NS3 protease assay (AID 1347159); further: nearly all actives have a fitted effect of over 60% in size
# Conditions: Recombinant ZIKV NS2B-NS3 protease, Rhodamine110 substrate fluorescence; series mostly up to 107 µM; activity change, negative = inhibition: at the top concentration
# Source text: Avindra Nath, Ph.D., National Institute of Neurological Disorders and Stroke (NINDS), Bethesda, MD
# Radhakrishnan Padmanabhan, Ph.D., Georgetown University (GU), Washington D.C.
# Zika Virus causes congenital defects, including microcephaly and is associated with Guillain-Barre syndrome, eningoencephalitis and myelitis in infected adult. […] Using a target-based approach, we hope to establish a screening paradigm to uncover novel, cell-active NS2B-NS3 protease (Zika Virus) specific inhibitors from NCATS' collection of small molecules using qHTS.
# Four assay panel was created to identify potential Zika Virus inhibitors. Namely, (1) GU unlinked NS2B-NS3 AMC tagged protease qHTS, (2) GU unlinked NS2B-NS3 Rhodamine tagged protease qHTS, (3) NINDS linked NS2B-NS3 AMC tagged protease qHTS, (4) NINDS linked NS2B-NS3 Rhodamine tagged protease qHTS. Active compounds were re-acquired and re-screened to confirm inhibition. Inhibitors were further screened against various confirmatory and counterscreens in dose response format.
# Early Translation Branch (ETB)
# National Center for Advancing Translational Sciences (NCATS), Rockville, MD
# National Institute of Health (NIH), Bethesda, Maryland
# Padmanabhan lab provided the NS2B hydrophilic domain and NS3 protease domain in a noncovalent complex used for the unlinked assay. Control compound aprotinin is obtained from Thermo Scientific (#78432; Waltham, Massachusetts). Rhodamine110 substrate ([N-Cbz]-Nle-Lys-Arg-Arg-Rhod110-Arg-Arg-Lys-Nle-[N-Cbz]) was purchased from either Genscript or Bachem.
# 1536-well Protease (Rhodamine110 Substrate) Assay:
# Briefly, 3 microL of enzyme (25 nM final concentration), in assay buffer (10 mM Tris-HCl pH 8.0 with 0.01% Tween 20) were dispensed into a 1,536-well solid-bottom black plate (Greiner Bio One, Monroe, NC). Twenty-three nL of compounds (final concentration range 7.28 nM to 114 microM) or control Aprotinin (final concentration range 3.47 nM to 114 microM) were transferred via Wako Pin-tool (Wako Automation, Richmond, VA). Samples were incubated (room temperature, protected from light) for 15 minutes followed by a 1 microL Rhodamine110 substrate addition (1.5 microM final concentration). Plates were then immediately read on a ViewLux High-throughput CCD imager (PerkinElmer, Waltham, MA) equipped with FITC fluorescence optics (480(20) nm excitation, 540(25) nm emission), then incubated (room temperature, protected from light) for 15 minutes (~15% conversion). The change in fluorescence intensity over the 15-minute reaction period was normalized against no-inhibitor and no-enzyme controls and the resulting percent inhibition data were fitted to a 4-parameter Hill equation. Aprotinin was used as intraplate control.
# On the % scale 0 is the no-effect control and ±100 the full control effect; potency means the concentration at half of the fitted maximal effect.
SMILES,"activity change, negative = inhibition",Potency
CCNC(=O)Nc1ccc(-c2nc3c(c(N4CCOCC4C)n2)CCN(C2COC2)C3)cc1 (stereo not given),-0.893%,
N#Cc1ccc(O[C@@H]2c3ccccc3C[C@H]2N2CCC[C@@H](N)C2)c(Cl)c1,182%,
CC(=O)OC[C@]12[C@H](OC(C)=O)[C@H](OC(=O)c3ccccc3)[C@@H]3[C@@H](OC(C)=O)[C@]1(OC3(C)C)[C@H](C)C[C@H](OC(C)=O)[C@@H]2OC(=O)c1ccccc1,2.45% [at 32.5 µM],
CC(C)S(=O)(=O)NC[C@@H]1CC(c2ccc(N3CCCC3)c(F)c2)=NO1,50.5%,
CNc1cc2[nH]c(=O)n(-c3ccc(NC(=O)NS(=O)(=O)c4ccc(Cl)s4)cc3)c(=O)c2cc1F,-24.4%,
Cc1ccc(NC(=O)C(C)C)cc1C1CCN(Cc2ccc(Oc3ccc(F)c(F)c3)cc2)CC1,134%,
C=C1C(=O)OC2/C=C(\COC(C)=O)CC/C=C(\C=O)CC(OC(=O)C(C)CC)C12 (stereo not given),4.97% [at 57.1 µM],
COc1ccc([C@H]2OC[C@H]3O[C@@H](O[C@H]4[C@@H]2NC[C@@H]4O)[C@H](O)[C@H]3O)cc1,15.9%,
CC(=O)O[C@H]1[C@@]2(O)C[C@H](C)[C@H](OC(=O)c3ccccc3)[C@@H]2[C@@H](OC(=O)CO)[C@]2(OC(C)=O)C[C@H]3C(=O)C(C)(C)C[C@@H]3[C@@]1(C)[C@H]2OC(C)=O,-4.29% [at 32.5 µM],
O=C(Nc1ccccc1)N1CCC(Cc2cnc3ccccc3c2)CC1,-14.2%,
NS(=O)(=O)c1ccc(NC(=O)Nc2ccc(F)cc2)cc1,-6.79%,
COc1cccc(NCCC2(c3ccccc3)CC(C)(C)OC(C)(C)C2)c1,9.19%,
Cc1cc(NC(=O)c2cccc(NC(=O)/C=C/CN(C)C)c2)ccc1Nc1nccc(-c2cccnc2)n1,51.6%,
COc1cc(N2CCOCC2)ccc1NC(=O)c1csc(-c2cccnc2)n1,-1.07%,
C=C1[C@H]2CC[C@H](C(=O)O)[C@@]23CC[C@H](C3)C1(C)C,-0.108%,
CC(C)(C)c1ccc(-c2nc3c(N4CCN(Cc5ccc6nccnc6c5)CC4)cccc3[nH]2)cc1,29.3%,
C=C[C@@]1(C)CCC2C(=CCC3[C@]2(C)CCC[C@@]3(C)C(=O)O)C1 (stereo not given in full),,22.4 µM (active)
CC(=O)O[C@H]1C[C@H](OC(C)=O)[C@]2(C)[C@H](CC[C@@]34O[C@@H]3C3=C(C)C(=O)O[C@@H]3C[C@H]42)C1(C)C,1.5% [at 57.1 µM],
CCCCC1CCN(CCCN2C(=O)CCc3ccccc32)CC1,65.1%,
Cc1cccc(-c2[nH]ncc2-c2ccc(F)c(-c3cnn(CCO)c3)c2)n1,12.8%,

SMILES,"activity change, negative = inhibition",Potency
C[C@@H](NC(=O)C(=O)c1c[nH]c2ccc([N+](=O)[O-])cc12)c1ccccc1,-11.5%,
CC(=O)c1c(C)cc2cccc(O)c2c1O[C@@H]1O[C@H](CO)[C@@H](O)[C@H](O)[C@H]1O,-10.9%,
C=C(C)C(=O)OC1CC2(C)OC(=CC2=O)C(=C)CC2OC(=O)C(=C)C12 (stereo not given),13%,
COc1cc(F)c(F)c(Nc2ccc(I)cc2F)c1NS(=O)(=O)C1(CC(O)CO)CC1 (stereo not given),-3.19%,
Cc1cc(C)c(S(=O)(=O)n2cc(C)cc2C)c(C)c1,-29.4%,
Cc1cc(OCCCS(C)(=O)=O)cc(C)c1-c1cccc(COc2ccc3c(c2)OCC3CC(=O)O)c1 (stereo not given),,12.6 µM (active)
C=C1CC[C@@H](O)[C@]2(C)CC[C@H]3C(=C)C(=O)O[C@@H]3[C@@H]12,-15.6%,
C[C@H](CN(C)C)Oc1nc(Nc2cc3cccc(Cl)c3cn2)cnc1C#N,-10.4%,
C=C[C@H](/C=C\c1ccc(O)cc1)c1ccc(O)cc1,3.85%,
CCN(CCNC(=O)Nc1ccccc1Br)c1cccc(C)c1,0%,
CCc1ccccc1OC[C@@H](O)CN[C@H]1CCCc2ccccc21,72.7%,
CCc1c(Cl)c(O)c(Cl)c(O)c1C(=O)O[C@H]1[C@H](O)[C@H](OC)[C@H](OC/C2=C\C=C\C[C@H](O)/C(C)=C\[C@H](CC)[C@@H](O[C@@H]3OC(C)(C)[C@@H](OC(=O)C(C)C)[C@H](O)[C@@H]3O)/C(C)=C/C(C)=C/C[C@@H]([C@@H](C)O)OC2=O)O[C@@H]1C,,11.2 µM (active)
CC12CCC(OC3OC(CO)C(O)C(O)C3OC3OC(CO)C(O)C(O)C3O)CC1CCC1C2CCC2(C)/C(=C3/COC(=O)C3)CCC12O (stereo not given),20.1% [at 32.5 µM],
Cc1cccc(C#Cc2cc(F)cc(C#N)c2)n1,30.1%,
CN1CC2CN(c3ccc4oc5ccccc5c(=O)c4c3)CC2C1 (stereo not given),34.8% [at 57.1 µM],
O=C(Nc1nnc(-c2ccc3c(c2)OCCO3)o1)C1CCCCC1,332%,
COCCN(C(=O)c1cc(OC)c(OC)c(OC)c1)c1nc(-c2ccccc2)cs1,-4.45%,
O=C(NCCCNc1nc(Nc2cccc(CN3CCOCC3)c2)ncc1C1CC1)C1CCC1,18.1%,
COc1c(F)cccc1C(=O)N1C[C@@H](C)CC[C@H]1CNc1ccc(Br)cn1,-12.1%,
C[C@@H]1C[C@H]2O[C@@]3(O[C@@H]2C(C)(C)O)C(O)[C@@]2(C)C4CCC5C(C)(C)[C@@H](O[C@H]6OC[C@H](O)[C@@H](O)[C@@H]6O)CC[C@@]56C[C@@]46CC[C@]2(C)C13 (stereo not given in full),-21.6% [at 32.5 µM],
